The source of these data is PubChem BioAssay AID1851 (National Center for Advancing Translational Sciences (NCATS), 2009).

In all, about 16,000 compounds went through this assay and about 5,800 (36%) were called active. About 23% were inconclusive and are not listed. This is one part of the list. The source holds several records for some structures; these can differ, active in one and inactive in another. A number with no mark means an inactive call. Calls come from the whole dose curve; as a rule, active = well fitted curve in the direction sought with a large enough effect; inconclusive = small, poorly fitted or top-dose-only effect, or effect the other way; inactive = no such curve, though single readings can be large or run the other way.

By AC50 is commonly meant the concentration giving half of the maximal activity seen.
% is set by controls: 0 for no effect and ±100 for the full control effect.

In this experiment the target is Cytochrome P450 2C19 (Homo sapiens) (UniProt P33261). Kind of experiment: Cytochrome panel assay with activity outcomes. Particulars: recombinant CYP, pro-luciferin dealkylation, luminescence, p450-cyp2c19; series mostly up to 57.1 µM; activity, negative = inhibition: at the top concentration.
Sequence of Cytochrome P450 2C19 (Homo sapiens) (P33261 whole entry, looked up): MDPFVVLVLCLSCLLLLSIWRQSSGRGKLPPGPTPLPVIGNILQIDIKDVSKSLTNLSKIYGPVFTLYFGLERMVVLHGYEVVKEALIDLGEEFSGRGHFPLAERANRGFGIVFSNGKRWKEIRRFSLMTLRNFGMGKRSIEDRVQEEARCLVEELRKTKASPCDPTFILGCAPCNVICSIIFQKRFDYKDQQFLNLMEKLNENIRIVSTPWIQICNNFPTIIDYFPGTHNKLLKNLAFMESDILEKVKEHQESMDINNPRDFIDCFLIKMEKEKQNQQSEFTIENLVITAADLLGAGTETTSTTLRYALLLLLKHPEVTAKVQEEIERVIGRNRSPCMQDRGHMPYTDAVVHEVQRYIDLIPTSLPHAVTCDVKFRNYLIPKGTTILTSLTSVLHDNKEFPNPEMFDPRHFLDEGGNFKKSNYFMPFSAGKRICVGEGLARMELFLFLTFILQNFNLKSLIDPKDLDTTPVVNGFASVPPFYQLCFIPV
Consider `CC(C)CN1CCCC2(CCN(C(=O)c3csnn3)CC2)C1`, for which the “activity, negative = inhibition” value was -12.1%.

For the molecule `Nc1nc(Sc2ccc([N+](=O)[O-])c3nonc23)c2[nH]cnc2n1`, the AC50 is 1.58 µM (active).

In the case of `COc1cccc(C(=O)Nc2cc(C(F)(F)F)ccc2Cl)c1`, the AC50 was 7.08 µM (active). `Nc1ncnc2c1ncn2[C@@H]1O[C@@H](C(=O)NC2CC2)[C@H](O)[C@@H]1O`: the “activity, negative = inhibition” value was 29.7%. Regarding `CC(C)(C)c1ccc(O)c(CN(Cc2c(O)ccc3ccccc23)C2CCCCC2)c1`, the AC50 was 2 µM (active). For the molecule `CCCCCCCCOC1OC(CO)C(O)C(O)C1NC(C)=O` (stereo not given), the “activity, negative = inhibition” value was 51.9%. For `COCCNC(=O)c1onc(CSc2cccc(Cl)c2)c1C(=O)O`, the “activity, negative = inhibition” value is 6.67%. Take `O=C(c1cc(C(F)(F)F)cc(C(F)(F)F)c1)N1CCC[C@@]2(CCN(Cc3nccs3)C2)C1`: the “activity, negative = inhibition” value was -12.7%. For the molecule `O=C(CCN1C(=O)c2ccccc2C1=O)NC(=S)Nc1cccc(Cl)c1`, the AC50 is 4.47 µM (active). As to `OCCn1cnc2c(SCc3ccccc3)ncnc21`, the “activity, negative = inhibition” value is 12.6% [at 11.4 µM].

For the molecule `CC(=O)N1CC(=O)N(OCc2ccccc2)C1c1ccc(Cl)cc1Cl` (stereo not given), the AC50 was 3.16 µM (active). `NS(=O)(=O)c1cccc2c1c([N+](=O)[O-])cc1[nH]c(=O)c(=O)[nH]c12`: the “activity, negative = inhibition” value is 29.6%.

With `N#Cc1cccc(-c2ccc3ncnc(N4CCNCC4)c3c2)c1`, the “activity, negative = inhibition” value is -32.6%.

On to `CC(C)CO/N=C1/[C@H]2O[C@@H]2[C@@H](O)[C@H]2[C@H]1CCn1c(=O)n(-c3ccccc3)c(=O)n12`, for which the “activity, negative = inhibition” value is 15.7% [at 11.4 µM]. As to `COc1cccc(Cn2c(=O)cnc3cnc(Nc4cccc(OC)c4)nc32)c1`, the AC50 is 3.98 µM (active). As to `O=C(O)c1cc2c(o1)CCC/C2=N\O`, the “activity, negative = inhibition” value was -25.5%. Regarding `COCCNc1nc(-c2ccccc2C(F)(F)F)nc2ccccc12`, the AC50 is 20 µM (active). Regarding `CCN1C(=O)[C@H]2[C@H]3[C@H](O)[C@H](O)C/C(=N/O[C@@H]4O[C@@H](COC(C)=O)[C@@H](OC(C)=O)[C@@H](OC(C)=O)[C@H]4OC(C)=O)[C@H]3CC[C@@H]2C1=O`, the activity, negative = inhibition was 16.6% [at 11.4 µM]. Regarding `COc1ccc(-n2c(=O)c(-c3cn(C)c4ccccc34)nc3cncnc32)cc1`, the AC50 is 15.8 µM (active).

For the molecule `Clc1cccc(Cl)c1CSc1nnc(/C=C/c2ccccc2)o1`, the AC50 is 10 µM (active). Still for that read-out and setting: under `CCCC[C@H](CC)CN1CN(C[C@@H](CC)CCCC)CC(C)(N)C1` stands “inactive”.

Regarding `CCOc1cc(CNCCO)c(Cl)cc1OCC(=O)NCCc1ccccc1`, the AC50 is 4.47 µM (active). On the same count and under the same terms, under `Cc1cc(C)cc(C(=O)N(NC(=O)Nc2ccc(Cl)cc2)C(C)(C)C)c1` stands 1.58 µM (active). For `Cc1ccc(N(CCC#N)C(=O)CSc2ccc3c(c2)OCCO3)cc1`, the AC50 is 2 µM (active). Consider `CCOC(=O)N/N=C/c1ccc(C)o1`, for which the “activity, negative = inhibition” value was -11.5%.

`Nc1nc(Nc2ccccc2)nc2c1ncn2[C@@H]1O[C@@H](CO)[C@H](O)[C@H]1O`: the AC50 was 0.631 µM (active). For the molecule `Cc1noc(NS(=O)(=O)c2cccc3c(N(C)C)cccc23)c1C`, the “activity, negative = inhibition” value is -5.75%. For the molecule `CCOC(=O)c1[nH]c2ccc(OC)cc2c1NC(=O)c1ccc2c(c1)OCO2`, the AC50 was 7.08 µM (active). Consider `Cc1ccccc1-c1cncnc1NCc1cccs1`, for which the AC50 was 0.794 µM (active). On the same count and under the same terms, under `COc1ccc(-n2nnnc2-c2cn(C)nc2C(F)(F)F)cc1` stands 2.24 µM (active). As for `Cc1ccc(SCc2ccc(C(=O)Nc3cc([N+](=O)[O-])ccc3C)cc2)cc1`, the “activity, negative = inhibition” value was -29.8%.

For the molecule `COc1ccc(-n2c(CNC(=O)c3ccc(S(=O)(=O)N4CCCC4)cc3)n[nH]c2=S)cc1`, the “activity, negative = inhibition” value was -27.5%.

For `O=C(CN1CCCC1)N/N=C/c1ccc(-c2cccc(Cl)c2)o1`, the AC50 is 22.4 µM (active). For `C[C@@]12CCC(=O)C=C1CC[C@@H]1[C@@H]2[C@H](O)C[C@]2(C)[C@@H]1CC[C@]2(O)C(=O)CO`, the “activity, negative = inhibition” value was 16.8% [at 25.6 µM]. As for `CCOC(=O)c1[nH]c2cc(OC)c(OC)cc2c1NC(=O)c1ccc2c(c1)OCO2`, the “activity, negative = inhibition” value was 19.5%. For the molecule `CN1CCc2cc(Cl)c(O)cc2[C@H](c2ccccc2)C1`, the “activity, negative = inhibition” value is -13.6%. Take `C[C@@H](NCc1cc(Br)cc2[nH]c(=O)c(=O)[nH]c12)P(=O)(O)O`: the “activity, negative = inhibition” value is 19.9%.

With `Cc1nc(Cl)c(C#N)cc1-c1ccccc1`, the AC50 is 5.62 µM (active). On to `Nn1nnc2ccccc21`, for which the “activity, negative = inhibition” value was -11.1%.

With `COc1ccccc1CN1CC2(CCN(C(=O)c3cnccn3)CC2)C1`, the “activity, negative = inhibition” value is 37.1%. Consider `COn1c(SCc2cccc(Cl)c2)nc2ccccc2c1=O`, for which the AC50 is 2.24 µM (active). For `O=C(O)c1cccc(SSc2cccc(C(=O)O)c2)c1`, the “activity, negative = inhibition” value is -33.7% [at 11.4 µM]. Turning to `c1ccc(-c2nc3ccccc3o2)nc1`, the AC50 is 14.1 µM (active). Take `CCCSC1=C(C#N)C(c2cccnc2)C(C(=O)OCC)=C(c2ccccc2)N1` (stereo not given): the AC50 is 14.1 µM (active). `CCCS(=O)(=O)N1CCN(CC2CC=CCC2)CC1` (stereo not given): the AC50 was 3.98 µM (active). On the same count and under the same terms, to `O=S(=O)(/N=C(\Sc1ccccc1)c1ccccc1)c1ccc(Cl)cc1` belongs 15.8 µM (active); to `Cc1cc(Cl)ccc1Oc1ncnc2oc(-c3ccccc3)cc12`, 1.12 µM (active).

For the molecule `C[C@@H](CN1CCC(Cc2ccccc2)CC1)[C@@H](O)c1ccc(O)cc1`, the “activity, negative = inhibition” value is 18.2%. `CS(=O)(=O)N1CCC2(CCCN(c3ccncc3)C2)CC1`: the AC50 was 1.26 µM (active). On to `C=C1C=C(Br)C2(OCCCO2)[C@H]2OC12` (stereo not given in full), for which the “activity, negative = inhibition” value is 18% [at 11.4 µM].
